Results taken from PubChem BioAssay (NCI).
“And” between values parts separate entries of the source, which are not always exact repeats. Identical values can stand only once. The panel holds about 79,000 compounds, 15% with a hit somewhere; the sample as a whole holds those more often. The source holds several records for some structures; these can differ, active in one and inactive in another. The source made the active and inactive calls. No stated cut-off is given here; in the data, active means growth inhibition above about 70%; inactive means the rest.

Key:
[1] = NCI Yeast Anticancer Drug Screen. Data for the rad50 strain (AID 155);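 further: 0% = growth of vehicle-only cultures of the same strain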; conditions: S. cerevisiae rad50 strain growth inhibition; at 50.0 µM; stronger effect = higher value
In short: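 Genetically altered yeast (DNA repair pathway); compound treatment; growth inhibition vs vehicle ctrl.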

[2] = NCI Yeast Anticancer Drug Screen. Data for the mec2-1 strain (AID 157); conditions: S. cerevisiae mec2-1 strain, at 50.0 µM, stronger effect = higher value
In short: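 Each compound was tested on mec2-1 yeast, a strain altered in DNA damage repair or cell cycle control. Growth inhibition is reported relative to vehicle.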

[3] = NCI Yeast Anticancer Drug Screen. Data for the sgs1 mgt1 strain (AID 161);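 further: 0% = growth of cultures given vehicle only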; conditions: S. cerevisiae sgs1 mgt1 strain, at 50.0 µM, stronger effect = higher value
In short: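 Genetically altered yeast, compound exposure, growth inhibition relative to vehicle.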

[4] = NCI Yeast Anticancer Drug Screen. Data for the cln2 rad14 strain (AID 165);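 further: 0% = growth equal to vehicle treated cultures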; conditions: S. cerevisiae cln2 rad14 strain, at 50.0 µM, stronger effect = higher value
In short: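 Test compounds were added to cln2 rad14 yeast cultures; inhibition of growth was then determined by comparison with vehicle treatment.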

[5] = NCI Yeast Anticancer Drug Screen. Data for the bub3 strain (AID 167); conditions: S. cerevisiae bub3 mutant strain, at 50.0 µM, stronger effect = higher value
In short: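 Yeast carrying a defined mutation is treated with each compound, and growth is compared with that of vehicle-exposed cells to give inhibition.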

[6] = NCI Yeast Anticancer Drug Screen. Data for the mlh1 rad18 strain (AID 175); conditions: S. cerevisiae mlh1 rad18 strain growth inhibition; at 50.0 µM; stronger effect = higher value
In short: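 Inhibition values reflect reduced growth of mutant yeast versus vehicle-treated controls following compound exposure; the mutations affect DNA damage repair.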

SMILES | growth inhibition [1] | growth inhibition [2] | growth inhibition [3] | growth inhibition [4] | growth inhibition [5] | growth inhibition [6]
CC1CC(=O)C2CC1C2(C)C (configuration not stated) | 18% (inactive) and 27.3% (inactive) | -9.05% (inactive) and 0.3% (inactive) | -2.15% (inactive) and 11.7% (inactive) | -0.85% (inactive) and 12.1% (inactive) | 6% (inactive) and 14.1% (inactive) | -6.1% (inactive) and 23.9% (inactive)
O=C(O)c1cccc(S(=O)(=O)O)c1 | -22.6% (inactive) and -9.2% (inactive) | -40.5% (inactive) and -8.4% (inactive) | -1.2% (inactive) and -9.2% (inactive) | -14.1% (inactive) and 13% (inactive) | -2.05% (inactive) and 0% (inactive) | 0.4% (inactive) and 2.45% (inactive)
CC1(C)OC2OC(C(COS(C)(=O)=O)OS(C)(=O)=O)C(OS(C)(=O)=O)C2O1 (configuration not stated) | 15.7% (inactive) and -9.65% (inactive) | 2.6% (inactive) and 9.75% (inactive) | 37.9% (inactive) and 10.2% (inactive) | 16.4% (inactive) and 20.6% (inactive) | 5.9% (inactive) and 1.45% (inactive) | 16.2% (inactive) and 8% (inactive)
COC1OC2COCOC2C(O)C1O (configuration not stated) | 16.4% (inactive) and 11.6% (inactive) | 17.1% (inactive) and 7.85% (inactive) | 10.9% (inactive) and 1.8% (inactive) | -53.6% (inactive) and -34.5% (inactive) | 14.9% (inactive) and 8.8% (inactive) | -4.9% (inactive) and 5.65% (inactive)
NC(Cn1ccc(=O)c(O)c1)C(=O)O (configuration not stated) | 9.8% (inactive) and -0.85% (inactive) | 18.6% (inactive) and 5.7% (inactive) | 7.35% (inactive) and 21.9% (inactive) | 13.2% (inactive) and 6.8% (inactive) | 10.7% (inactive) and 11.4% (inactive) | -90.2% (inactive) and 4.3% (inactive)
NC(N)=NC(N)=Nc1ccc(S(N)(=O)=O)cc1 | 21.6% (inactive) and 10.5% (inactive) | 14.7% (inactive) and 4.3% (inactive) | 13.4% (inactive) and 14.7% (inactive) | -13.8% (inactive) and -48.6% (inactive) | 34.2% (inactive) and -9.8% (inactive) | 34.2% (inactive) and 18.5% (inactive)
CCc1cc(-c2ccc(OC)cc2)c(C#N)c(=S)n1C1OC(COC(C)=O)C(OC(C)=O)C(OC(C)=O)C1OC(C)=O (configuration not stated) | 40% (inactive) and 5.75% (inactive) | 1.35% (inactive) and -4.9% (inactive) | -10.4% (inactive) and -18.7% (inactive) | -20.9% (inactive) and -29.4% (inactive) | -0.9% (inactive) and 1.85% (inactive) | 11.2% (inactive) and 7.05% (inactive)
O=C(O)C1C2OC(C(Br)C2Br)C1C(=O)O (configuration not stated) | -12.3% (inactive) and -7.9% (inactive) | 15.1% (inactive) and -12.1% (inactive) | -2.45% (inactive) and -26.4% (inactive) | 71.8% (active) and 12.1% (inactive) | 94.5% (active) and -11.8% (inactive) | 13.9% (inactive) and -0.15% (inactive)
Nc1nc2nccnc2c(=O)[nH]1 | -10.2% (inactive) and 6.15% (inactive) | 47% (inactive) and -1.65% (inactive) | 1.55% (inactive) and -5.7% (inactive) | -18.6% (inactive) and -0.35% (inactive) | -24.9% (inactive) and 1.45% (inactive) | -15.2% (inactive) and -0.8% (inactive)
O=C1NC(CCCl)C(=O)NC1CCCl (configuration not stated) | 1.6% (inactive) and -0.7% (inactive) | -2.05% (inactive) and 4.55% (inactive) | -16.1% (inactive) and -3.55% (inactive) | -10.2% (inactive) and -7.55% (inactive) | -1.45% (inactive) and 2.4% (inactive) | 1.6% (inactive) and -1.35% (inactive)
CSCCC(NC(=O)COc1ccc(Cl)cc1Cl)C(=O)O (configuration not stated) | -21.3% (inactive) and 16.8% (inactive) | -35.6% (inactive) and 60% (inactive) | -44.5% (inactive) and 34.2% (inactive) | 6.2% (inactive) and 7.2% (inactive) | -23.4% (inactive) and 30.6% (inactive) | -33.3% (inactive) and 52.7% (inactive)
CC(Cc1ccccc1)NC1=NCCO1 (configuration not stated) | -10.2% (inactive) and -16.2% (inactive) | -4.95% (inactive) and -18.4% (inactive) | 0.55% (inactive) and 1.5% (inactive) | 17.1% (inactive) and -13.2% (inactive) | -25.9% (inactive) and -27.4% (inactive) | 0.1% (inactive) and 72.5% (active)
O=C(O)c1cccnc1 | 18.2% (inactive) and 13.2% (inactive) | 5.35% (inactive) and -7.8% (inactive) | -4.15% (inactive) and -10% (inactive) | 2.65% (inactive) and -2.6% (inactive) | 5.65% (inactive) and -0.1% (inactive) | 18.5% (inactive) and 16.7% (inactive)
C1OC2COCOC2C2OCOCC2O1 (configuration not stated) | -22.8% (inactive) and -3% (inactive) | -17.2% (inactive) and -9.95% (inactive) | -17.4% (inactive) and -7.85% (inactive) | -33.5% (inactive) and -14.5% (inactive) | -13.3% (inactive) and 0.85% (inactive) | -4.45% (inactive) and -4.65% (inactive)
CCOC(=O)C(=O)Cc1cnc2ccccc2n1 | 1.95% (inactive) and 3.05% (inactive) | 7.55% (inactive) and -4.8% (inactive) | -18.8% (inactive) and -8.3% (inactive) | 3.6% (inactive) and 10.7% (inactive) | -1.2% (inactive) and 7.2% (inactive) | 16.2% (inactive) and -5.05% (inactive)
O=C(OC(=C(c1ccccc1)c1ccccc1)c1ccccc1)c1ccccc1 | 12.8% (inactive) and -6.95% (inactive) | -0.2% (inactive) and -10.2% (inactive) | -4.45% (inactive) and 15.2% (inactive) | -9.6% (inactive) and -22.2% (inactive) | -0.05% (inactive) and 5.6% (inactive) | 11.2% (inactive) and 20.4% (inactive)
COC(=O)C1=COC(C)C2CN3CCc4c([nH]c5cc(OC)c(OC)cc45)C3CC12 (configuration not stated) | 14.2% (inactive) and 5.35% (inactive) and -4.65% (inactive) | -5.4% (inactive) and -5.6% (inactive) and -9.7% (inactive) | 5.6% (inactive) and 12.8% (inactive) and -5.45% (inactive) | 6.1% (inactive) and 14.9% (inactive) and 10.6% (inactive) | 26.4% (inactive) and 18.1% (inactive) and -20.4% (inactive) | 25.6% (inactive) and -54.1% (inactive) and -63.4% (inactive)
Nc1ccc(S(=O)(=O)Nc2cnc3ccccc3n2)cc1 | -11.1% (inactive) and -2.05% (inactive) | -1.95% (inactive) and -1.25% (inactive) | 2.25% (inactive) and -5.9% (inactive) | -20.2% (inactive) and -30.1% (inactive) | -11.2% (inactive) and -10.6% (inactive) | -4.45% (inactive) and -6.45% (inactive)
COc1ccc2c(c1)CCC1C[C@@H]3C[C@]21C=CC3=O (some centres not stated) | 11.8% (inactive) and -3.5% (inactive) | -11.8% (inactive) and -6.75% (inactive) | 0.75% (inactive) and 14.9% (inactive) | 9.6% (inactive) and 8.05% (inactive) | 24% (inactive) and 19.4% (inactive) | 5.15% (inactive) and 11.7% (inactive)
C1=NCCCN1 | 19.4% (inactive) and 21.4% (inactive) | -7.95% (inactive) and -23.4% (inactive) | 13.3% (inactive) and 20.6% (inactive) | 9.4% (inactive) and 6.35% (inactive) | 18.2% (inactive) and 3% (inactive) | 22.2% (inactive) and 18.6% (inactive)
COc1cc2c(c(OC)c1OC)-c1ccc(OC)c(=O)cc1C([N+](C)(C)C)CC2 (configuration not stated) | 21.2% (inactive) and -13.3% (inactive) | 12.3% (inactive) and 7.7% (inactive) | 16.9% (inactive) and -18.1% (inactive) | -0.65% (inactive) and -11.1% (inactive) | -3% (inactive) and -0.4% (inactive) | 25.5% (inactive) and 7.4% (inactive)
NC(N)=NCCCC1NC(=O)C(Cc2ccc(O)cc2)NC1=O (configuration not stated) | 15.3% (inactive) and -3.3% (inactive) | 21.8% (inactive) and -3.25% (inactive) | 48.9% (inactive) and -4.85% (inactive) | -5.05% (inactive) and -8.55% (inactive) | 38.2% (inactive) and 3.55% (inactive) | 33.2% (inactive) and -1.6% (inactive)
